Laboratory results from PubChem BioAssay (Tox21).
Inconclusive results are not listed. Calls of active or inactive are those of the source. Unless noted, calls follow the shape of the dose curve; as a rule, active = well fitted curve in the direction sought with a large enough effect in the repeat runs; inconclusive = weak or mixed curves; inactive = no such curve, though single readings can be large; an effect the other way counts as inactive or inconclusive.

What was measured:
[1] = biological target: Luciferin 4-monooxygenase (Photinus pyralis) (UniProt P08659); assay: qHTS assay to identify small molecule inhibitors of firefly luciferase (AID 1224835); also: nearly all actives have a fitted effect of over 25% in size; also: potency is read from the fitted curve at half-maximal effect; as to activity change, negative = inhibition: series mostly up to about 120 µM
Luciferin 4-monooxygenase (Photinus pyralis), sequence (P08659 whole entry, looked up): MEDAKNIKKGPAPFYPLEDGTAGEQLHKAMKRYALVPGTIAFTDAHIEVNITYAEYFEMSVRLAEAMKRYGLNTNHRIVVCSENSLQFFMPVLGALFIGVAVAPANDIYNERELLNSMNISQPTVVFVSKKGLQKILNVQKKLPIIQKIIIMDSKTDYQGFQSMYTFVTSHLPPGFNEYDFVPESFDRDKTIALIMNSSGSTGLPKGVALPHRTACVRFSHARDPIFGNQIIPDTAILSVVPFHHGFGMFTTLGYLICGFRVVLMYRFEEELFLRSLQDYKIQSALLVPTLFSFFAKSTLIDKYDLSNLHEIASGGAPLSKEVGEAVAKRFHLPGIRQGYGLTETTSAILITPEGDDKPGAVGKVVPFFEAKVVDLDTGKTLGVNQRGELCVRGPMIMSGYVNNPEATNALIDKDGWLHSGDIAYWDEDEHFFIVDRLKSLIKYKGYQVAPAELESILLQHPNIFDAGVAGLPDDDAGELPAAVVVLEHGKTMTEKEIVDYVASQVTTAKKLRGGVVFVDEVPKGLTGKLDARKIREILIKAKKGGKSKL
Method in brief: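 Quantitative HTS format; KM concentrations of both substrates. Purified P. pyralis FLuc activity quantified from luminescence images.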

[2] = qHTS assay to identify small molecule agonists of the constitutive androstane receptor (CAR) signaling pathway - cell viability counter screen (AID 1224836); also: series mostly up to about 92 µM; nearly all actives have a fitted effect of over 45% in size
Method in brief: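 Cells were seeded and incubated 4 hrs. Compounds were added across 15 concentrations together with PK11195 at 0.75 uM final. Plates were incubated 23 hrs at 37 C. CellTiter-Fluor was added and fluorescence measured.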

[3] = qHTS assay to identify small molecule antagonists of the constitutive androstane receptor (CAR) signaling pathway - cell viability counter screen (AID 1224837); also: series mostly up to about 92 µM; nearly all actives have a fitted effect of over 45% in size
Method in brief: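 HepG2 cells stably expressing hCAR and a CYP2B6-2.2kb reporter were plated and pre-incubated 4 hr at 37 C/5% CO2, then given compounds at 15 concentrations plus 50 nM CITCO (final). After 23 hr, viability was read by CellTiter-Fluor fluorescence.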

[4] = biological target: Nuclear receptor subfamily 1 group I member 3 (Homo sapiens) (UniProt Q14994); assay: qHTS assay to identify small molecule antagonists of the constitutive androstane receptor (CAR) signaling pathway (AID 1224838); also: nearly all actives have a fitted effect of over 40% in size
Nuclear receptor subfamily 1 group I member 3 (Homo sapiens), sequence (Q14994 whole entry, looked up): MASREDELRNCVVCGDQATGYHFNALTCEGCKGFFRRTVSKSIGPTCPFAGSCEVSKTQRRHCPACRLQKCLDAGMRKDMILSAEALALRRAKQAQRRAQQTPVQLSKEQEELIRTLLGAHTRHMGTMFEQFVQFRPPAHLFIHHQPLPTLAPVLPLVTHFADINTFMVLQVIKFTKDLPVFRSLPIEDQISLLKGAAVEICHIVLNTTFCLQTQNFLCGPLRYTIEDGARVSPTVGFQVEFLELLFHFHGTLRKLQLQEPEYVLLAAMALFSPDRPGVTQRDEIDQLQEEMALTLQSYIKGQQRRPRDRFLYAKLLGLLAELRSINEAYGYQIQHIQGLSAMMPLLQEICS
Method in brief: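 HepG2 cells stably co-transfected with hCAR and a CYP2B6-2.2kb luciferase reporter were seeded 4 h before compound addition at 15 concentrations. Cells were stimulated with 50 nM CITCO (final) for 24 h at 37 C; luciferase luminescence was then read.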

[5] = biological target: Nuclear receptor subfamily 1 group I member 3 (Homo sapiens) (UniProt Q14994); assay: qHTS assay to identify small molecule agonists of the constitutive androstane receptor (CAR) signaling pathway (AID 1224839); also: nearly all actives have a fitted effect of over 15% in size; also: potency is read from the fitted curve at half-maximal effect;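 as to activation: HepG2 cells stably carrying human CAR and a CYP2B6 luciferase reporter; series mostly up to about 92 µM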
Method in brief: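 Cells were plated and incubated 4 hrs, then dosed with compounds at 15 concentrations. PK11195 was added to 0.75 uM final. After 24 hrs at 37 C, luciferase luminescence was measured.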

[6] = qHTS assay to identify small molecule antagonists of the estrogen related receptor signaling pathway with the pleiotropic PPARgamma coactivator (PGC) from Tox21 10K library - cell viability counter screen (AID 1224840; active = well fitted cell-killing curve with a large enough effect in the repeat runs, not every such curve was filed as active; also: nearly all actives have a fitted effect of over 40% in size)
Method in brief: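 PGC/ERR cells were seeded at 2,000 cells/well and left 6 hours at 37 C/5% CO2 before pin-tool addition of compounds in DMSO. After 17.5 hours at 37 C, CellTiter-Fluor was added and fluorescence read 30 minutes later.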

[7] = qHTS assay to identify small molecule agonists of the hypoxia (HIF-1) signaling pathway - cell viability counter screen (AID 1224844; calls by dose curve; also: nearly all actives have a fitted effect of over 50% in size)
Method in brief: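 HRE-bla ME-180 cells in medium with 0.5% dialyzed FBS were preincubated 5 hrs at 37C, exposed to compounds for 17 hrs, then viability was read as CellTiter-Glo luminescence after 30 min at room temperature, in the reporter wells.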

[8] = biological target: Thyrotropin receptor (Homo sapiens) (UniProt P16473); assay: qHTS assay to identify small molecule agonists of the thyroid stimulating hormone receptor (TSHR) signaling pathway (AID 1224843; calls by dose curve; also: nearly all actives have a fitted effect of over 45% in size)
Thyrotropin receptor (Homo sapiens), sequence (P16473 whole entry, looked up): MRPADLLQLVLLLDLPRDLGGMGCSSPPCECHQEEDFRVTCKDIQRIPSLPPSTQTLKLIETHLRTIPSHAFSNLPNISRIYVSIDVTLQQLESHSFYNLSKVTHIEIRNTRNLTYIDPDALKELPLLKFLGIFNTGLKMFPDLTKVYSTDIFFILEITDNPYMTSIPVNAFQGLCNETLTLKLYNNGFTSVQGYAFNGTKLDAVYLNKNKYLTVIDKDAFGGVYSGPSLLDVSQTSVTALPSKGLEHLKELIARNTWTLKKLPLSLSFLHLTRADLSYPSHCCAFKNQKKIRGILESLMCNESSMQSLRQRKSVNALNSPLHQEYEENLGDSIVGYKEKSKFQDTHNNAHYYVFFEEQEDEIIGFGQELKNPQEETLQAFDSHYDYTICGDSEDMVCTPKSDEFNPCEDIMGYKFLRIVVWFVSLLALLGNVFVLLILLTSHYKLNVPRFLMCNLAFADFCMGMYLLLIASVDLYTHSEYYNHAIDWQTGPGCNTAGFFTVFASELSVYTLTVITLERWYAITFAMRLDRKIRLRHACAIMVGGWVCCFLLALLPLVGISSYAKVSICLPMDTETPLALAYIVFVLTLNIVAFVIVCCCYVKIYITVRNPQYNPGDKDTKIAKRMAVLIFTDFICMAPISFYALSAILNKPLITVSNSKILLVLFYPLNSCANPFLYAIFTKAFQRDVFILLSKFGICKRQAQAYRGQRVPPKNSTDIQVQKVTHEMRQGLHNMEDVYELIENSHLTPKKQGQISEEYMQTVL
Method in brief: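 TSHR-expressing HEK293 cells (800 per well) were exposed to compounds for 30 min at room temperature. cAMP was then detected by HTRF competition with cAMP-d2 and anti-cAMP cryptate, read after 1 h at room temperature. Fifteen concentrations, triplicate.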

[9] = qHTS assay to identify small molecule agonists of the estrogen related receptor signaling pathway with the pleiotropic PPARgamma coactivator (PGC) from Tox21 10K library (AID 1224842); also: nearly all actives have a fitted effect of over 15% in size
Method in brief: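 PGC/ERR reporter cells (NTP line) were seeded 2,000 per well, rested 6 h at 37 C/5% CO2, then pin-dosed with compounds in DMSO for 18 h at 37 C; luciferase read by One-Glo luminescence after 30 min at room temperature.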
% is scaled to controls: 0 for no effect and ±100 for the full control effect.

CCOC(=O)C(C)O (stereo not drawn)
inactive: Potency [1] | Potency [2] | Potency [3] | Potency [4] | Potency [5] | Potency [6] | Potency [7]

CC[C@H]1OC(=O)[C@H](C)[C@@H](O[C@H]2C[C@@](C)(OC)[C@@H](O)[C@H](C)O2)[C@H](C)[C@@H](O[C@@H]2O[C@H](C)C[C@H](N(C)C)[C@H]2O)[C@](C)(O)C[C@@H](C)CN(C)[C@H](C)[C@@H](O)[C@]1(C)O
inactive: Potency [1] | Potency [2] | Potency [3] | Potency [4] | Potency [5] | Potency [6] | Potency [7]

CCCCCCCCCCCCCCN(C)C
inactive: activity change, negative = inhibition [1] -3.07% [at 23.6 µM] | viability change, negative = cytotoxic [2] 5.26% [at 19 µM] | activity change, negative = cytotoxicity [3] -1.86% [at 19 µM] | activity, negative = inhibition [4] 21.5% [at 19 µM] | activation [5] -0.414% [at 19 µM] | viability change, negative = cytotoxic [6] -1.6% [at 19 µM] | activation [8] 2.75% [at 19 µM] | activity change, negative = cytotoxicity [7] -7.12% [at 15.8 µM]

O=c1[nH]c2cc(C(F)(F)F)c(N3CCOCC3)cc2n(CP(=O)(O)O)c1=O
inactive: Potency [1] | Potency [2] | Potency [3] | Potency [4] | Potency [5] | Potency [6] | Potency [7]

Nc1nc2ccc(OC(F)(F)F)cc2s1
active: Potency [1] 24.5 µM | Potency [5] 11.9 µM
inactive: Potency [2] | Potency [3] | Potency [4] | Potency [6] | Potency [8] | Potency [7]

Cc1cc(CCCOc2c(C)cc(-c3noc(C(F)(F)F)n3)cc2C)on1
active: Potency [5] 23.7 µM
inactive: Potency [1] | Potency [2] | Potency [3] | Potency [4] | Potency [6] | Potency [8] | Potency [7]

CCCCCCCCCCCCCOC(=O)CCSCCC(=O)OCCCCCCCCCCCCC
inactive: activity change, negative = inhibition [1] -2.08% [at 23.6 µM] | viability change, negative = cytotoxic [2] -3.39% [at 19 µM] | activity change, negative = cytotoxicity [3] -3.13% [at 19 µM] | activity, negative = inhibition [4] 5.4% [at 19 µM] | activation [5] -0.548% [at 19 µM] | viability change, negative = cytotoxic [6] 0.0068% [at 19 µM] | activation [8] -1.63% [at 19 µM] | activity change, negative = cytotoxicity [7] 4.03% [at 15.8 µM]

CCC(Cl)CC(Cl)C(Cl)C(Cl)C(Cl)C(C)Cl (stereo not drawn)
active: Potency [5] 2.65 µM
inactive: activity change, negative = inhibition [1] -6.92% [at 23.6 µM] | viability change, negative = cytotoxic [2] -5.9% [at 19 µM] | activity change, negative = cytotoxicity [3] -3.5% [at 19 µM] | activity, negative = inhibition [4] 94.1% [at 19 µM] | viability change, negative = cytotoxic [6] -3.01% [at 19 µM] | activation [8] 15.8% [at 19 µM] | activity change, negative = cytotoxicity [7] -3.49% [at 15.8 µM]

O=S(=O)(Cl)c1c(Cl)cccc1Cl
inactive: Potency [1] | Potency [2] | Potency [3] | Potency [4] | Potency [5] | Potency [6] | Potency [8] | Potency [7]

COc1ccc(-c2cc(=S)ss2)cc1
inactive: Potency [2] | Potency [3] | Potency [4] | Potency [6] | Potency [8] | Potency [7]
active: Potency [1] 15.5 µM | Potency [5] 23.7 µM

CC(=O)OCCC1CCCCC1
inactive: Potency [1] | Potency [2] | Potency [3] | Potency [4] | Potency [5] | Potency [6] | Potency [7]

O=C(O)CNC(=O)c1ccccc1I
inactive: Potency [1] | Potency [2] | Potency [3] | Potency [4] | Potency [5] | Potency [6] | Potency [8] | Potency [7]

CC(C)(C)C1(CCc2ccc(Cl)cc2)CO1 (stereo not drawn)
inactive: Potency [1] | Potency [2] | Potency [3] | Potency [4] | Potency [5] | Potency [6] | Potency [8] | Potency [7]

CC[C@H]1OC(=O)[C@H](C)[C@@H](O[C@H]2C[C@@](C)(OC)[C@@H](O)[C@H](C)O2)[C@H](C)[C@@H](O[C@@H]2O[C@H](C)C[C@H](N(C)C)[C@H]2O)[C@](C)(O)C[C@@H](C)C(=O)[C@H](C)[C@@H](O)[C@]1(C)O
inactive: Potency [1] | Potency [2] | Potency [3] | Potency [4] | Potency [5] | Potency [6] | Potency [8] | Potency [7]

O=C(O)CCC(=O)c1ccc(-c2ccccc2)cc1
active: Potency [1] 6.92 µM
inactive: Potency [2] | Potency [3] | Potency [4] | Potency [5] | Potency [8] | Potency [7]

CC(C)C(=O)OCCOc1ccccc1
inactive: Potency [1] | Potency [2] | Potency [3] | Potency [4] | Potency [5] | Potency [7]

Cc1c[nH]c2ccccc12
inactive: Potency [1] | Potency [2] | Potency [3] | Potency [4] | Potency [5] | Potency [9] | Potency [8] | Potency [7]

Nc1ccc(S(=O)(=O)NCc2ccccc2)cc1
inactive: Potency [1] | Potency [2] | Potency [3] | Potency [4] | Potency [5] | Potency [8] | Potency [7]

CCN(CC)CCNC(=O)c1cc(Cl)c(N)cc1OC
inactive: Potency [1] | Potency [2] | Potency [3] | Potency [4] | Potency [5] | Potency [8] | Potency [7]
